SMILES strings stand for the structures. Out of some 210,000 compounds screened, about 520 (0.25%) were called active. The sample holds actives, similar compounds and a random draw of the others, so the mix is not that of the screen. Values without a mark were called inactive. Cut-off read from the data, not from the text of the source: active = inhibition above about 50%; inactive = the rest.

In this test the test system is Plasmodium falciparum apicoplast DNA polymerase (apPOL). As to the kind of experiment: Pf-apPOL inhibitors, biochemical, fluorescence (AID 1794808). As to conditions: Recombinant Pf-apPOL, molecular beacon fluorescence, 1.5 h; at 10 µM; stronger effect = higher value.
The inhibition is the drop in the measured response relative to a control, in per cent. On to `COc1ccc2nc(SC)[nH]c2c1`, for which the inhibition is -6.5%.

As for `COc1ccc(C=C2Oc3c(ccc(O)c3CN3CCCCCC3)C2=O)cc1OC`, the inhibition was -19.5%.

With `Cc1nc(-c2ccccc2)sc1C(=O)ON=C(N)c1ccc([N+](=O)[O-])o1`, the inhibition was 11.5%.

With `O=C(NCC1COC2(CCCC2)O1)c1ccccc1[N+](=O)[O-]` (stereo unspecified), the inhibition was -1.9%.

For the compound `CC(=O)N1CCc2sc(S(=O)(=O)N3CCN(c4ccccc4F)CC3)cc2C1`, the inhibition is -5.6%.

As to `COc1ccc(/C=C2/C(=O)N(c3ccccc3)N=C2C)c(OC)c1`, the inhibition is 2.6%.

Turning to `O=C(NCC1CN(c2ccc3c(c2)OCO3)C(=O)O1)c1ccco1` (stereo unspecified), the inhibition was -9.6%.

Take `O=C(Nc1ccncc1)c1ccc([N+](=O)[O-])cc1Cl`: the inhibition was 0.3%.

Regarding `CCS(=O)(=O)Oc1ccccc1-c1nc2cc(Cl)ccc2o1`, the inhibition was -3.6%.

For the compound `CCN1C2=C(C(=O)CC(C)(C)C2)C(c2cc(Cl)c(O)c(OC)c2)C2=C1CC(C)(C)CC2=O`, the inhibition was 6.7%.

For the compound `COc1ccc(C2=NOC(C(=O)N3CCCc4ccccc43)C2)cc1OC` (stereo unspecified), the inhibition is -3.1%.

Regarding `C(=Nc1ccccc1-n1cccc1)c1cnc(-c2ccccc2)[nH]1`, the inhibition was -2.2%.

Regarding `Cc1c(Cl)ccc(NC(=O)C2CCCN2S(=O)(=O)c2ccccc2)c1Cl` (stereo unspecified), the inhibition was -7.1%.

As for `Cc1ccc2nc3c(nc2c1)C(=O)c1ccccc1C3=O`, the inhibition was -3.7%.

Consider `O=C(Nc1cccs1)N1CCN(C(=O)C2CCCO2)CC1` (stereo unspecified), for which the inhibition was 0.6%.

Take `O=c1c(O)c(Br)ccc2c(Br)c(O)c(O)c(O)c12`: the inhibition is 99.5% (active).

For `COc1ccc(CCNC(=O)C2c3ccccc3C(=O)N2Cc2ccc(C)cc2)cc1OC` (stereo unspecified), the inhibition is -9.1%.

As to `CC(=O)Nc1ccc(C(=O)N2CCN(c3cccc(Cl)c3)CC2)cc1`, the inhibition is 9.7%.

As to `CCn1c(C2CCN(S(=O)(=O)c3cc(OC)ccc3OC)C2)nc2cccnc21` (stereo unspecified), the inhibition was -5.5%.

Regarding `O=C(CCCn1cccc1)Nc1nc(-c2ccco2)cs1`, the inhibition is 0.6%.

With `CCCCC(NC(C)=O)C(=O)O` (stereo unspecified), the inhibition is 4.1%.

As to `CCN(CC)CCCNC(=O)C1CCN(S(=O)(=O)N2CCC3(CC2)OCCO3)CC1`, the inhibition was -18.9%.

Consider `COc1ccc(-c2cn3c4c(=O)n(C)c(=O)n(C)c4nc3n2CCO)cc1`, for which the inhibition was -0.7%.

As for `COc1ccc(-c2c3c(=O)n(C)c(=O)n(C)c3cn2-c2ccc(Br)cc2)cc1`, the inhibition is 73.4% (active).

With `CC12CC3(C)CC(C)(C1)CC(C(=O)Nc1ccc(F)c(Cl)c1)(C2)C3`, the inhibition is -2.2%.

Take `Cc1ccc(-n2cc(C(=O)N3CCCCC3)nn2)cc1C`: the inhibition was -2.2%.

Turning to `CCn1ccc(C(=O)N2CCCC2c2cccc(F)c2)n1` (stereo unspecified), the inhibition was -3.5%.

On to `O=C(COc1ccc(F)cc1)Nc1nnc(C2CC(=O)N(c3ccccc3)C2)o1` (stereo unspecified), for which the inhibition is 4.1%.

Take `CC1(C(=O)O)NC(c2cc(Cl)ccc2O)C2C(=O)N(c3ccc(Cl)cc3)C(=O)C21` (stereo unspecified): the inhibition is -9.1%.

On to `CCN1CCCC1CNC(=O)c1cn(C)c(=O)c2cc(OC)c(OC)cc12` (stereo unspecified), for which the inhibition was 4.5%.

As to `COCC(=O)N1CCCCC1c1nncn1CC1CC1` (stereo unspecified), the inhibition was 3.4%.

As for `CCN(Cc1cc(-c2ccc(C)cc2C)on1)C(=O)c1cccs1`, the inhibition is 3.3%.

Turning to `CC(C)CC1=NN(C(=O)c2cccc(Cl)c2)C(O)(C(F)(F)F)C1` (stereo unspecified), the inhibition was 2%.

Take `Fc1ccc(-c2nc(-c3ccc(Cl)cc3)no2)cc1`: the inhibition is -2.6%.

Consider `CCn1cc(C2=CCN(S(=O)(=O)c3cccc(C)c3)CC2)c2cccnc21`, for which the inhibition was -11%.

Regarding `COc1cccc(-c2n[nH]c(C)c2NC(=O)C(C)C)c1`, the inhibition is -6.9%.

As to `O=C(CSc1nnc(NC(=O)c2cc(-c3ccco3)on2)s1)NC1CCCC1`, the inhibition is 60.9% (active).

`CN1/C(=C/C(=O)c2ccc(I)cc2)Sc2ccccc21`: the inhibition was -77.1%.

Take `COc1ccc2nc(SCC(=O)NCc3cccs3)[nH]c2c1`: the inhibition was -5.8%.

In the case of `Cc1ccsc1/C=C(\C(=O)NCc1cccnc1)S(=O)(=O)c1ccccc1`, the inhibition is 2.5%.

As for `CCC1CCCCN1C(=O)CSc1nc2c(c(=O)n1C)SC(C)C2` (stereo unspecified), the inhibition was -6.3%.

In the case of `O=[N+]([O-])c1ccc(-c2noc(COc3ccc(Cl)cc3Cl)n2)cc1`, the inhibition is 1.6%.

For `O=C(C1CC1)N1CCC(COCc2ccccc2)CC1`, the inhibition was -12.6%.

As to `CN(C)c1ccc(/C=C(\C#N)c2ccc([N+](=O)[O-])cc2)cc1Br`, the inhibition is -5.5%.

`Cc1cccc(NC(=O)CC2SC(=Nc3ccccc3)NC2=O)c1` (stereo unspecified): the inhibition was 2.1%.

On to `COc1cc(C(=O)Nc2c3c(nn2-c2ccc(C)cc2C)CS(=O)(=O)C3)cc(OC)c1OC`, for which the inhibition was -2.5%.

For the compound `COc1ccc(C2C=C(Nc3ccccc3)C(=O)N2c2ccccc2)c(OC)c1` (stereo unspecified), the inhibition is 65.6% (active).

For `O=C(c1ccoc1)N1CCCCC1CCN1CCOCC1` (stereo unspecified), the inhibition is -2%.

Take `COc1ccc(CCNC(=O)CSc2ccc(-n3cccn3)nn2)cc1OC`: the inhibition was -3.3%.

For the compound `NC(COc1ccc(Cl)cc1)=NOC(=O)c1ccsc1`, the inhibition was -6.2%.

As for `COc1ccc(CC2(C)OC(c3ccc(C(C)(C)C)cc3)=NN2C(C)=O)cc1` (stereo unspecified), the inhibition was 5.3%.

For `O=C(CCCc1ccccc1)Nc1cccc(Cl)c1`, the inhibition is -10.9%.

For the compound `O=C(c1ccc(OCC2CCCN(C(=O)c3ccccn3)C2)cc1)N1CCCC1` (stereo unspecified), the inhibition was 3.1%.

Take `Cc1ccc(CC(=O)NC2CCN(c3cc(C)cc(C)c3)C2=O)cc1` (stereo unspecified): the inhibition was -5.7%.

For `O=C(COc1ccc(Cl)cc1)N1CCC(N2CCCCCC2)CC1`, the inhibition is -3.8%.

As to `COc1ccc(C(=O)N2CCN(c3nc(C(C)C)c4c(c3C#N)CC(C)(C)OC4)CC2)cc1`, the inhibition was -3.4%.

Regarding `O=[N+]([O-])c1ccc(C2SCCN2S(=O)(=O)c2ccccc2)cc1` (stereo unspecified), the inhibition was -2.9%.

With `O=C(NCCc1ccccc1)C1CCN(S(=O)(=O)c2ccc(Br)cc2)CC1`, the inhibition is 98.3% (active).

`COc1ccccc1C(=O)Oc1ccc2c(c1)OC(=Cc1cccc(OC)c1OC)C2=O`: the inhibition is -1.8%.

As to `O=Cc1ccc(OCc2cccc(F)c2)c(Cl)c1`, the inhibition was 1.2%.

`CCN(CC)CCNC(=O)C(=O)NCC1OCCN1S(=O)(=O)c1ccc(F)cc1` (stereo unspecified): the inhibition is -1.4%.

The values above are taken from PubChem BioAssay AID1794808 (University of Kansas High Throughput Screening Laboratory, 2022).
